For nine compounds, growth results are on record in PubChem BioAssay (NCI).

This is part of a sample that, as a whole, favours compounds with a hit. Of some 83,000 tested, about 20% had one in any assay.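 96-well plates, one dose, 48 hours. Percent growth reported; active if below 10.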 A number with no mark means an inactive call. Active and inactive are the calls of the source.

What all share (assay): NCI-60 one-dose screen, 48 h (100 = growth as untreated, 0 = no growth, -100 = all killed)
The test system of one assay is 786-0 renal. Particulars: 10 µM unless noted.
In another assay the test system is DU-145 prostate. The conditions noted are these: 10 µM unless noted.
The subject of another assay is MDA-MB-231 breast. Particulars: 10 µM unless noted.
In another assay the test system is SF-268 CNS. The conditions noted are these: 10 µM unless noted.
The next assay relates to SF-539 CNS. The conditions noted are these: 10 µM unless noted.
The next assay deals with M14 melanoma. The conditions noted are these: 10 µM unless noted.
In a further assay the test system is HCT-15 colon. Particulars: 10 µM.
The subject of the next assay is SNB-19 CNS. Particulars: 10 µM unless noted.
The subject of another assay is UACC-62 melanoma. Particulars: 10 µM unless noted.
A further assay relates to SN12C renal. Particulars: 10 µM unless noted.
The subject of a further assay is ACHN renal. The conditions noted are these: 10 µM unless noted.
A further assay deals with MOLT-4 leukemia. The conditions noted are these: 10 µM.
The next assay deals with OVCAR-8 ovarian. The conditions noted are these: 10 µM unless noted.
The next assay concerns SK-OV-3 ovarian. Particulars: 10 µM unless noted.
A further assay deals with NCI/ADR-RES ovarian. Particulars: 10 µM unless noted.
A further assay deals with T-47D breast. The conditions noted are these: 10 µM unless noted.
The next assay concerns MDA-MB-435 melanoma. Particulars: 10 µM unless noted.
Another assay has as its system SW-620 colon. The conditions noted are these: 10 µM unless noted.
In a further assay the test system is HCT-116 colon. Particulars: 10 µM unless noted.
The next assay concerns KM12 colon. The conditions noted are these: 10 µM unless noted.

`Cc1cc(NC(=O)/C=C/c2ccc([N+](=O)[O-])cc2)ccc1S(=O)(=O)F`: the growth in the assay on 786-0 renal was 89.1%; in the assay with DU-145 prostate it was 103%; with MDA-MB-231 breast, 99.6%; in the assay on SF-268 CNS, 109%; with SF-539 CNS, 112%; with M14 melanoma, 112%. For the same compound, the growth in the assay on HCT-15 colon is 98.2%; in the assay with SNB-19 CNS, 109%; in the assay on UACC-62 melanoma, 98.2%; with SN12C renal, 92.4%; in the assay with ACHN renal, 105%; in the assay with MOLT-4 leukemia, 89.5%. For the same compound, the growth in the assay on OVCAR-8 ovarian is 98.6%; in the assay with SK-OV-3 ovarian it was 99.9%; in the assay on NCI/ADR-RES ovarian, 106%; with T-47D breast, 87.6%; in the assay on MDA-MB-435 melanoma, 99.7%; in the assay on SW-620 colon, 110%. In addition, the figures for the growth in the assay with HCT-116 colon and with KM12 colon were 113% and 97%, respectively.
`O=S(=O)(F)c1ncnc2nc[nH]c12`: the growth with 786-0 renal was 97.6%; in the assay with MDA-MB-231 breast it was 93.9%; with SF-268 CNS, 70%; in the assay on SF-539 CNS, 88.1%; in the assay with M14 melanoma, 100%; in the assay on HCT-15 colon, 98.3%. The growth is 93.4% in the assay with SNB-19 CNS; 89.8% with UACC-62 melanoma; 91.8% in the assay with SN12C renal; 98.1% with ACHN renal; 89.2% in the assay with MOLT-4 leukemia; 100% in the assay with OVCAR-8 ovarian. Moreover, the growth with SK-OV-3 ovarian is 94.7%; in the assay with NCI/ADR-RES ovarian, 93.8%; in the assay on T-47D breast, 91.3%; with MDA-MB-435 melanoma, 100%; with SW-620 colon, 95.4%; with HCT-116 colon, 100%. For the same compound, in the assay with KM12 colon, the growth is 81.8%.
With `COc1ccc(-c2ccc(OC)c(OC)c2OC)cc1`, the growth was 21.3% with 786-0 renal; 13.8% with DU-145 prostate; 43.8% in the assay on MDA-MB-231 breast; 51.5% with SF-268 CNS; 3.98% (active) in the assay with SF-539 CNS; 3.01% (active) with M14 melanoma. Besides, the growth in the assay on HCT-15 colon was 27.1%; in the assay on SNB-19 CNS, 38.9%; in the assay on UACC-62 melanoma, 34.4%; in the assay with SN12C renal, 42.3%; with ACHN renal, 55.8%; in the assay with MOLT-4 leukemia, 22.7%. For the same compound, the growth in the assay on OVCAR-8 ovarian is 21.7%; in the assay on SK-OV-3 ovarian, 7.71% (active); in the assay with NCI/ADR-RES ovarian, -20% (active); with T-47D breast it was 27%; in the assay on MDA-MB-435 melanoma it was -24% (active); in the assay with SW-620 colon it was 11.6%. For the same compound, the figures for the growth in the assay on HCT-116 colon and in the assay on KM12 colon were 15.3% and 29.2%, respectively.
As to `O=C(Nc1ccc(S(=O)(=O)F)cc1)Oc1ccccc1`, the growth in the assay with 786-0 renal was 102%; with DU-145 prostate it was 103%; in the assay with MDA-MB-231 breast, 104%; in the assay with SF-268 CNS, 102%; with SF-539 CNS, 104%; in the assay on M14 melanoma it was 110%. In addition, the growth in the assay on HCT-15 colon was 104%; in the assay with SNB-19 CNS, 97.6%; in the assay on UACC-62 melanoma, 97.5%; with SN12C renal, 104%; in the assay on ACHN renal, 106%; in the assay on MOLT-4 leukemia it was 109%. Besides, the growth in the assay with OVCAR-8 ovarian was 101%; with SK-OV-3 ovarian it was 102%; in the assay with NCI/ADR-RES ovarian it was 103%; in the assay on T-47D breast, 95.9%; with MDA-MB-435 melanoma, 99.9%; with SW-620 colon, 97%. Further, the growth is 116% with HCT-116 colon and 102% with KM12 colon.
On to `CCCCN(CCCC)CC(O)c1ccccc1` (stereo not drawn), for which the growth in the assay with 786-0 renal is 103%; in the assay with DU-145 prostate, 113%; in the assay on MDA-MB-231 breast, 104%; in the assay on SF-268 CNS, 114%; in the assay with SF-539 CNS it was 114%; in the assay on M14 melanoma, 100%. The growth in the assay on HCT-15 colon was 104%; in the assay on SNB-19 CNS it was 106%; in the assay on UACC-62 melanoma, 105%; in the assay with SN12C renal it was 111%; with ACHN renal it was 102%; with MOLT-4 leukemia, 97.2%. Also, the growth in the assay on OVCAR-8 ovarian was 109%; in the assay on SK-OV-3 ovarian it was 111%; in the assay with NCI/ADR-RES ovarian it was 105%; in the assay with T-47D breast it was 127%; in the assay on MDA-MB-435 melanoma, 105%; with SW-620 colon, 102%. In addition, the figures for the growth in the assay on HCT-116 colon and in the assay with KM12 colon were 114% and 104%, respectively.
For `CCOC(=O)/C(C#N)=C/c1ccc(N(CCCl)CCCl)cc1`, the growth with 786-0 renal is 84.1%; in the assay on DU-145 prostate, 98.8%; in the assay with MDA-MB-231 breast, 90.8%; in the assay with SF-268 CNS, 77.5%; in the assay with SF-539 CNS it was 84.9%; in the assay on M14 melanoma, 105%. The growth in the assay on HCT-15 colon was 91.1%; in the assay with SNB-19 CNS, 106%; with UACC-62 melanoma, 66.5%; with SN12C renal it was 72.4%; in the assay with ACHN renal it was 72.8%; in the assay with MOLT-4 leukemia it was 84.7%. For the same compound, the growth with OVCAR-8 ovarian was 71.6%; in the assay on SK-OV-3 ovarian, 92.6%; with NCI/ADR-RES ovarian, 94.8%; with T-47D breast, 80.6%; with MDA-MB-435 melanoma it was 94.4%; with SW-620 colon it was 87.3%. Besides, the growth is 97% in the assay with HCT-116 colon and 106% with KM12 colon.
For the compound `OB([O][Hg][c]1ccccc1)[O][Hg][c]1ccccc1`, the growth was -76.6% (active) with 786-0 renal; -73.5% (active) in the assay with DU-145 prostate; -69.8% (active) in the assay with MDA-MB-231 breast; -51.2% (active) in the assay on SF-268 CNS; -87.7% (active) in the assay with SF-539 CNS; -80.9% (active) in the assay with M14 melanoma. The growth in the assay on HCT-15 colon was -70.3% (active); in the assay with SNB-19 CNS, 5.87% (active); with UACC-62 melanoma, -99.1% (active); in the assay with SN12C renal, -99.6% (active); with ACHN renal, -95.6% (active); in the assay on MOLT-4 leukemia, -38.8% (active). Besides, the growth in the assay on OVCAR-8 ovarian is -97.1% (active); in the assay with SK-OV-3 ovarian, -62.7% (active); in the assay on NCI/ADR-RES ovarian, -18.2% (active); with T-47D breast it was -42.4% (active); in the assay with MDA-MB-435 melanoma it was -84% (active); in the assay on SW-620 colon, -48.9% (active). Moreover, the growth was -68.4% (active) in the assay on HCT-116 colon and 14.7% with KM12 colon.
Turning to `O=C1c2ccccc2C(=O)N1[N+](=O)[O-]`, the growth with 786-0 renal was 100%; in the assay with DU-145 prostate, 106%; in the assay on MDA-MB-231 breast it was 101%; in the assay on SF-268 CNS it was 104%; in the assay on SF-539 CNS, 108%; in the assay with M14 melanoma, 105%. Besides, the growth with HCT-15 colon is 110%; in the assay on SNB-19 CNS, 6.79% (active); in the assay on UACC-62 melanoma, 96.1%; with SN12C renal, 97.2%; in the assay on ACHN renal, 111%; in the assay with MOLT-4 leukemia, 108%. The growth with OVCAR-8 ovarian is 100%; in the assay with SK-OV-3 ovarian, 114%; in the assay on NCI/ADR-RES ovarian it was 97.9%; with MDA-MB-435 melanoma, 110%; with SW-620 colon it was 103%; in the assay with HCT-116 colon it was 112%. Moreover, the growth in the assay on KM12 colon is 101%.
With `O=C1NC(=O)C(O)(C2(O)C(=O)NC(=O)NC2=O)C(=O)N1`, the growth was 93.4% in the assay on 786-0 renal; 109% with DU-145 prostate; 91.2% in the assay with MDA-MB-231 breast; 91.6% in the assay with SF-268 CNS; 88% in the assay on SF-539 CNS; 105% in the assay on M14 melanoma. Also, the growth in the assay with HCT-15 colon was 107%; in the assay on SNB-19 CNS, 96.1%; in the assay with UACC-62 melanoma, 87.2%; in the assay with SN12C renal it was 92.3%; with ACHN renal, 104%; in the assay with MOLT-4 leukemia, 85.2%. For the same compound, the growth in the assay with OVCAR-8 ovarian is 109%; in the assay on SK-OV-3 ovarian it was 111%; with NCI/ADR-RES ovarian, 92.7%; in the assay with T-47D breast it was 101%; with MDA-MB-435 melanoma, 108%; in the assay with SW-620 colon, 96.4%. Moreover, the results for the growth in the assay with HCT-116 colon and with KM12 colon were 97% and 100%, respectively.
